NADH coupling: inhibition of NAD/NADH coupling enzymes, library profiling. coupled PK/LDH NADH assays, four targets. IC50, µM (titrated, usually from 10 µM). 0.02% of 65,000 active;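 active = single-dose screening hits from any of four coupled enzyme assays that gave an IC50 when retested across doses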;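 note: the DPM-DC format reads NADH fluorescence rather than 340 nm absorbance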
PMK inhibit: S. pneumoniae PMK inhibition | inhibition, % at 10 µM | 0.49% of 65,000 active | purified PMK, PK/LDH-coupled NADH absorbance 340 nm;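 active = top-ranked compounds by inhibition in the single 10 µM screen, taking a fixed number of the strongest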
Fluor 339 460: intrinsic fluorescence of library compounds, ex339/em460 – biochemical, MLSMR library, data from DPM-DC assay, artefact control, profiling panel; compound autofluorescence, ex339/em460 nm, NADH buffer; active compounds read high; 1 = no-compound wells, NADH background; fluorescence fold increase at 10 µM; 5.5% of 65,000 active; AID 709;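 active = at 10 µM, mean starting fluorescence two-fold or more over control wells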;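 note: signal is the first read of a kinetic run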
Spn MK inh: inhibitors of Streptococcus pneumoniae mevalonate kinase | purified MK, PK/LDH-coupled NADH absorbance 340 nm | inhibition, % at 10 µM | 0.48% of 65,000 active;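 active = ranked among the strongest by inhibition in the single 10 µM screen, a fixed top-ranked set picked for dose follow-up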
Spn DPM-DC inh: inhibitors of Streptococcus pneumoniae diphosphomevalonate decarboxylase; 0.49% of 65,000 active; purified DPM-DC, PK/LDH coupled NADH fluorescence; calls only at 10 µM;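 active = the 320 compounds with the highest percent inhibition in the single-dose primary screen, excluding strongly autofluorescent ones, cut at about 32% in these data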;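 note: kinetic rate of NADH fluorescence loss reporting ADP formed by the decarboxylase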
A340 absorber: compound absorbs light at 340 nm. compound absorbance at 340 nm, fold over control. fold change at 10 µM. 65,000 tested, under 10 active;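 active = at 10 µM dose, initial 340 nm absorbance at least 2 fold that of control wells; inactive = change under 2 fold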;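 note: initial absorbance extrapolated from kinetic A340 decline of NADH oxidation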
Of the large screens only hits and unclear results are named; the others gave an inactive call. Most compounds without a hit are left out; they make up all but 6.8% or so of the library.

C=C(Cl)COc1ccc2c(C)cc(=O)oc2c1	none
Cc1c(CCC(=O)O)c(=O)oc2cc3occ(-c4ccc(F)cc4)c3cc12	none
O=C(Nc1nc(NC(=O)c2ccco2)n(-c2ccccc2)n1)c1ccccc1	Fluor 339 460 2.38 (not shown: Spn DPM-DC inh)
CCOC(=O)C1CCN(Cc2ccc(O)c(OC)c2)CC1	none
c1ccc(-c2nnc(Cn3c4ccccc4c4nc5ccccc5nc43)o2)cc1	Fluor 339 460 3.6 (not shown: Spn DPM-DC inh)
COCCN(CCOC)C(=O)c1c[nH]c2ccc(S(=O)(=O)N(C)c3ccc(F)cc3)cc2c1=O	Fluor 339 460 2.3
CN1C(=O)C2(N=c3ccccc3=N2)c2ccccc21	Fluor 339 460 2.1 (not shown: Spn DPM-DC inh)
Cn1c(C(=O)NCCC2=CCCCC2)cc2c(=O)n3ccccc3nc21	Fluor 339 460 3.5 (not shown: Spn DPM-DC inh)
O=C(COc1ccc2ccccc2c1CN1CCOCC1)N1CCc2ccccc21	none
CNC(=O)C1CC(=O)N(c2ccc(C)cc2)C1 (stereo not drawn)	none
Cc1c(Cl)cccc1NC(=O)CSc1nnc(CCNC(=O)OC(C)(C)C)o1	none
Cc1cccc(N2CCN(C(=O)CCn3c(=S)[nH]c4cc5c(cc4c3=O)OCO5)CC2C)c1 (stereo not drawn)	none
Cc1c(-c2ccccc2)nc(N)c(C#N)c1-c1ccco1	Fluor 339 460 2.6
CC(C)C(=O)Nc1nnc(-c2ccccc2)o1	none
CCN(c1ccccc1)S(=O)(=O)c1ccc2[nH]cc(C(=O)N3CCOCC3)c(=O)c2c1	Fluor 339 460 2.1 (not shown: Spn DPM-DC inh)
COc1ccc(F)cc1CN1CCN(c2cc(C)nc3c4c(C)cc(C)nc4nn23)CC1	Fluor 339 460 3.87 (not shown: Spn DPM-DC inh)
COc1cc2c(cc1NC(=O)CSCC(=O)O)oc1ccccc12	none
CC(=O)c1ccc(NS(=O)(=O)Cc2ccccc2)cc1	none
Cc1ccc(S(=O)(=O)c2c(N)n(/N=C/c3ccco3)c3nc4ccccc4nc23)cc1C	Fluor 339 460 3.19
CCCn1c(=NC(=O)c2ccco2)c(C(=O)OCC)cc2c(=O)n3ccccc3nc21	Fluor 339 460 3.84 (not shown: Spn DPM-DC inh)
CCN(CC)CCNc1nc2ccccc2n1C	none
Cc1ccc(N2CC(C(=O)NCC3CCCO3)CC2=O)cc1Cl (stereo not drawn)	none
O=c1c2ccccc2sn1-c1cc(S(=O)(=O)N2CCOCC2)ccc1N1CCOCC1	Spn MK inh 95, Spn DPM-DC inh active
COc1cccc(OC)c1-c1nnc(-c2cn(C)c3ccccc23)o1	Fluor 339 460 3.8 (not shown: Spn DPM-DC inh)
COC(=O)C1=CNC=C(C(=O)OC)C1c1cccc(OC)c1	Fluor 339 460 3.9 (not shown: Spn DPM-DC inh)
Cc1ccc2cc(CNC(C)C)c(=O)[nH]c2c1	none
COc1ccc(NC(=O)N(C2CCCCC2)C(C)c2cccnc2)c(OC)c1 (stereo not drawn)	none
CCC(=O)N1C(C(=O)N2CCCC2)CSC1c1ccc(OC)cc1 (stereo not drawn)	none
Cc1cc(NCCN2CCCCC2)n2c(nc3ccccc32)c1C#N	Fluor 339 460 2.7 (not shown: Spn DPM-DC inh)
Cc1nnc(SCCn2c(N3CC(C)CC(C)C3)nc3c2c(=O)[nH]c(=O)n3C)s1 (stereo not drawn)	none
O=c1c2c(nc3cc(-c4ccccc4)[nH]n13)CCC2	Fluor 339 460 3.4
CC(Nc1nc(N2CCN(S(C)(=O)=O)CC2)nc2ccccc12)c1ccccc1 (stereo not drawn)	Fluor 339 460 2.1 (not shown: Spn DPM-DC inh)
c1ccc(-n2nnnc2SCc2cn3ccccc3n2)cc1	none
CCc1nnc(NC(=O)CSc2ncc(-c3ccccc3)n2CC)s1	none
CC(=O)Nc1ccc(NC(=O)c2cc(C)nn2-c2ccccc2)cc1	none
O=C(c1cccs1)c1ccc(-c2cccs2)s1	Fluor 339 460 2.37
CCOc1ccc(C2c3c(oc4ccccc4c3=O)C(=O)N2c2ccccn2)cc1OC (stereo not drawn)	none
NC(=O)C1(N2CCCCC2)CCN(C(=O)c2cccn3c(=O)c4cc(Cl)ccc4nc23)CC1	Fluor 339 460 4.9 (not shown: Spn DPM-DC inh)
CC1=C(C(=O)OC(C)C)C(c2ccccn2)n2ncnc2N1 (stereo not drawn)	none
CNC(=O)c1cc2c(=O)n3cc(C)ccc3nc2n(Cc2ccco2)c1=N	Fluor 339 460 2.04
CC1(C)CC(=O)c2cc(OCC(=O)NCCCN3CCN(c4ccc(F)cc4)CC3)ccc2O1	Fluor 339 460 3.65
CC1Cc2ccccc2N1C(=O)CSc1nnnn1Cc1ccccc1 (stereo not drawn)	none
Cc1c(/C=N/n2cnnc2)c2ccccc2n1CCOc1ccc(Cl)cc1	none
Cc1ccc(OCCn2c(C)c(/C=N/n3cnnc3)c3ccccc32)cc1	Spn DPM-DC inh active
O=C(O)CCCC(=O)N1CCN(c2nc(-c3ccccc3)c3ccccc3n2)CC1	Fluor 339 460 2.1 (not shown: Spn DPM-DC inh)
CC(=O)N1CCc2cc(S(=O)(=O)NC(CC(C)C)C(=O)N3CCn4c3nc3ccccc34)ccc21 (stereo not drawn)	none
CCOC(=O)N1CCC(NC(=O)CCc2nc(-c3ccc(C)cc3)no2)CC1	none
COc1cc(OC)c(-c2nn3c(-c4ccncc4)nnc3s2)cc1OC	none
CCOC(=O)C1(C(F)(F)F)N=C(c2cccnc2)OC(N2CCOCC2)=N1 (stereo not drawn)	none
Cc1cc2nc3c(c(=O)n2[nH]1)CCCC3	none
CSCC[C@H](NC(=O)NCc1ccc(F)cc1)C(=O)O	none
CCCOc1ccc(C2c3c(oc4cc(C)c(C)cc4c3=O)C(=O)N2CCCN(C)C)cc1OCC (stereo not drawn)	none
Cc1nc(NCCCO)c(C#N)c2c1COC(C)(C)C2	Fluor 339 460 2.29 (not shown: Spn DPM-DC inh)
Cc1ccnc(N2CCC(C(=O)Nc3ccc(Oc4ccccc4)cc3)CC2)n1	PMK inhibit 29
N#CCCS(=O)(=O)c1nnnn1-c1ccccc1	none
c1ccc2nc(-c3nc4ccccc4o3)ccc2c1	Fluor 339 460 2.1 (not shown: Spn DPM-DC inh)
O=C(Nc1ccc(Cl)cc1)Nc1ccccc1C(=O)NCc1ccco1	Fluor 339 460 2.1
COc1cc(OC)cc(-c2nnc(Nc3nc4c(F)cccc4s3)o2)c1	Fluor 339 460 3.41 (not shown: Spn DPM-DC inh)
COc1ccccc1-c1ccc(C(=O)O)o1	Fluor 339 460 3.3
O=C(c1cc2ccccc2o1)N1CCN=C1SCc1cccnc1	none
Cc1ccc2[nH]c3c(=O)n(CCCN4CCOCC4)cnc3c2c1	Fluor 339 460 2.74
O=C(Cc1cn2ccsc2n1)OCc1ccccc1	none
Cc1ccc(C2CC(c3cccs3)n3nc(N)nc3N2)cc1 (stereo not drawn)	Fluor 339 460 2.3 (not shown: Spn DPM-DC inh)
CCCN1c2cccc3cccc(c23)S1(=O)=O	Fluor 339 460 2.25 (not shown: Spn DPM-DC inh)
O=C(Nc1ccc2oc(-c3ccccc3Cl)nc2c1)c1cncc(Br)c1	none
Cc1cccc(-n2c(SCC(=O)NCc3ccco3)nnc2-c2ccco2)c1	none
CCOc1ccc(S(=O)(=O)Nc2ccccc2SC)c2cccnc12	none
CCOC(=O)c1nnn(-c2nonc2N)c1-c1ccc(OC)cc1	none
O=C1c2ccccc2C(O)N1Cc1ccco1 (stereo not drawn)	none

Screening results deposited in PubChem by SRMLSC.
